The record followed here is the supplement of paper PMC12024529.

SMILES strings stand for the structures.

The test concerns HEK293 WT BDD-FVIII-Gluc. Description: secreted FVIII-Gluc luciferase Z-score vs DMSO control; higher = more FVIII-Gluc secretion. To be noted: 5 µM. On the procedure: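 Natural plant-compound library (480 compounds, ST catalogue IDs) screened on HEK293 cells stably expressing WT BDD-FVIII-Gaussia luciferase fusion at 5 µM. Secreted Gluc activity in the medium is given as a Z-score relative to DMSO controls.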
Turning to `C/C=C1/CN2CC[C@]34C(=C(C=O)[C@H]1C[C@H]23)Nc1ccccc14`, the “secreted FVIII-Gluc luciferase Z-score” value was 0.372.

`COc1cc2c(cc1O)CC1c3c(cc(O)c(OC)c3-2)CCN1C` (stereo not given): the “secreted FVIII-Gluc luciferase Z-score” value was -0.91.

For the compound `O=C1CCCC2[C@@H]3CCCN4CCC[C@H](CN12)[C@H]34` (stereo not given in full), the “secreted FVIII-Gluc luciferase Z-score” value turned out to be 0.572. `O=c1cccc2n1C[C@@H]1CNC[C@H]2C1`: the “secreted FVIII-Gluc luciferase Z-score” value stood at 0.0778. As to `O=c1cccc2n1CC1CC2CN2CCCC[C@H]12` (stereo not given in full), the “secreted FVIII-Gluc luciferase Z-score” value turned out to be 0.225. The value for `CC1=NCCc2c1[nH]c1cc(O)ccc21` was -0.262; that for `CC(C)[C@@]1(NC(=O)[C@@H]2C[C@@H]3c4cccc5[nH]cc(c45)C[C@H]3N(C)C2)O[C@@]2(O)[C@@H]3CCCN3C(=O)[C@H](Cc3ccccc3)N2C1=O` was -0.176; that for `C=C[C@H]1CN2CCC1C[C@@H]2[C@@H](O)c1ccnc2ccccc12` (stereo not given in full) was -0.283. Regarding `O=CN1CCCCC1C1CC[C@H]2CCCCN2C1` (stereo not given in full), the “secreted FVIII-Gluc luciferase Z-score” value came out at 0.233. For `Cc1ccc2[nH]c(CCN)cc2c1`, the “secreted FVIII-Gluc luciferase Z-score” value is 1.37. Next, `c1cc2c(cc1C1OCC3C(c4ccc5c(c4)OCO5)OCC13)OCO2` (stereo not given): -0.0258; `Cc1cc2c(C(C)C)c(O)c(O)c(C=O)c2c(O)c1-c1c(C)cc2c(C(C)C)c(O)c(O)c(C=O)c2c1O`: 1.13; `CC(=O)c1c(O)c(C)c(O)c(Cc2c(O)c3c(c(C(=O)/C=C/c4ccccc4)c2O)OC(C)(C)C=C3)c1O`: -1.16. As for `COc1ccn(C)c(=O)c1C#N`, the “secreted FVIII-Gluc luciferase Z-score” value is -0.599. On to `C[C@@H]1O[C@@H](O[C@H]2C[C@@H](O)[C@]3(CO)[C@H]4[C@H](O)C[C@]5(C)[C@@H](C6=CC(=O)OC6)CC[C@]5(O)[C@@H]4CC[C@]3(O)C2)[C@H](O)[C@H](O)[C@H]1O`, for which the “secreted FVIII-Gluc luciferase Z-score” value is -3.87. In the case of `C[C@]12CC[C@H](O)CC1=CC[C@@H]1[C@@H]2CC[C@]2(C)C(=O)CC[C@@H]12`, the “secreted FVIII-Gluc luciferase Z-score” value amounted to 1.29. Regarding `C=C(C)[C@@H]1[C@H]2OC(=O)[C@@H]1[C@]1(O)C[C@H]3O[C@]34C(=O)O[C@H]2[C@]14C`, the “secreted FVIII-Gluc luciferase Z-score” value was determined as 0.972. Next, `CC1CCC2C(C)C(=O)OC3OC4(C)CCC1C32OO4` (stereo not given): -0.111; `CCN1C[C@@]2(COC)C3[C@@H](OC)[C@H]4C1[C@@]3(C1C[C@@]3(O)[C@H](OC(=O)c5ccccc5)C1[C@]4(OC(C)=O)[C@@H](O)[C@@H]3OC)[C@@H](OC)C[C@H]2O` (stereo not given in full): -0.523; `COc1ccc2c(c1OC)C(=O)O[C@@H]2[C@H]1c2cc3c(cc2CCN1C)OCO3`: 1.04. The value for `CC1=CC(=O)c2c(O)cccc2C1=O` was -2.68; that for `CC1CC[C@@]2(OC1)O[C@H]1[C@@H](O)[C@H]3[C@@H]4CC[C@H]5C[C@@H](O[C@@H]6O[C@H](CO)[C@H](O[C@@H]7O[C@H](CO)[C@@H](O)[C@H](O[C@@H]8OC[C@@H](O)[C@H](O)[C@H]8O)[C@H]7O[C@@H]7O[C@H](CO)[C@@H](O)[C@H](O[C@@H]8O[C@H](CO)[C@@H](O)[C@H](O)[C@H]8O)[C@H]7O)[C@H](O)[C@H]6O)[C@H](O)C[C@]5(C)[C@H]4CC[C@]3(C)[C@H]1[C@@H]2C` (stereo not given in full) was 0.427; that for `CC(C)[C@H]1C(=O)N2CCC[C@H]2[C@]2(O)OC(NC(=O)[C@@H]3C=C4c5cccc6[nH]cc(c56)C[C@H]4N(C)C3)(C(C)C)C(=O)N12` (stereo not given in full) was 0.939. The value for `CCCN1C[C@H](CSC)C[C@@H]2c3cccc4[nH]cc(c34)C[C@H]21` was 0.385; that for `CC(=O)N1C[C@@H]2C[C@H](C1)c1cccc(=O)n1C2` was -0.118; that for `CO[C@]12C[C@@H](COC(=O)c3cncc(Br)c3)CN(C)[C@@H]1Cc1cn(C)c3cccc2c13` was 0.94. As for `O=C1C[C@@H]2OCC=C3CN4CC[C@]56c7ccccc7N1[C@H]5[C@H]2[C@H]3C[C@H]46`, the “secreted FVIII-Gluc luciferase Z-score” value was -0.432.

`CN1C[C@@H](CO)C=C2c3cccc4[nH]cc(c34)CC21` (stereo not given in full): the “secreted FVIII-Gluc luciferase Z-score” value came to 0.731.

Turning to `CCC1CN2CCC1CC2C(O)c1ccnc2ccccc12` (stereo not given), the “secreted FVIII-Gluc luciferase Z-score” value worked out at 0.33.

As for `CC(C)(C)[C@]1(O)C[C@@H]2OC(=O)C[C@@]23C(=O)O[C@@H]2OC(=O)[C@H](O)[C@]213`, the “secreted FVIII-Gluc luciferase Z-score” value was -0.32.

For `c1cncc(C2CCCCN2)c1` (stereo not given), the “secreted FVIII-Gluc luciferase Z-score” value was -0.711.

Consider `COC(C)C(O)(C(=O)OC1=CCN2CC[C@H](O)[C@@H]12)C(C)C` (stereo not given in full), for which the “secreted FVIII-Gluc luciferase Z-score” value was -0.914. On to `C[C@H]1C(=O)O[C@H]2CCN3CC=C(COC(=O)[C@](C)(O)[C@@]1(C)O)C23` (stereo not given in full), for which the “secreted FVIII-Gluc luciferase Z-score” value was determined as 0.0827. With `C[N+]1=Cc2cc3c(cc2CC1)OCO3`, the “secreted FVIII-Gluc luciferase Z-score” value came out at 0.204. The value for `CC(C)C[C@H]1C(=O)N2CCC[C@H]2[C@]2(O)O[C@](NC(=O)[C@@H]3C=C4c5cccc6[nH]cc(c56)C[C@H]4N(C)C3)(C(C)C)C(=O)N12` was 0.241; that for `COc1ccc2c(c1OC)CN1CCc3cc4c(cc3C1C2)OCO4` (stereo not given) was 0.658; that for `OC1COC(NC2OCC(O)C(O)C2O)C(O)C1O` (stereo not given) was 0.00225.

With `CNC1C2CN3CCC(O2)C13` (stereo not given), the “secreted FVIII-Gluc luciferase Z-score” value is -1.02. As for `C[C@]12CC[C@H](O)C[C@H]1CC[C@@H]1[C@@H]2C[C@@H](O)[C@]2(C)[C@@H](C3=CC(=O)OC3)CC[C@]12O`, the “secreted FVIII-Gluc luciferase Z-score” value was -7.45.

`CC1CC[C@@]2(NC1)O[C@H]1C[C@H]3[C@@H]4CC=C5C[C@@H](O)CC[C@]5(C)[C@H]4CC[C@]3(C)[C@H]1[C@@H]2C` (stereo not given in full): the “secreted FVIII-Gluc luciferase Z-score” value was -1.02.
